Results published in PubChem BioAssay (NCATS).
Records with an inconclusive call do not appear. Active and inactive are the calls of the source. Unless noted, calls follow the shape of the dose curve; as a rule, active = well fitted curve in the direction sought with a large enough effect; inconclusive = small, poorly fitted or top-dose-only effect, or another doubt; inactive = no such curve, though single readings can be large; an effect the other way counts as inactive or inconclusive.

Experiments:
[1] = AP1 Signaling Pathway (AID 357; active = well fitted curve in either direction with a large enough effect, not every such curve was filed as active; also: % is scaled to controls: 0 for no effect and ±100 for the full control effect); details: ME-180 AP-1-bla reporter, EGF-induced, beta-lactamase ratio, 5 h; at 17.2 µM (top of the series) unless noted
Procedure, shortened: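 ME-180 cells with beta-lactamase reporter under AP-1 response element, stimulated with EC50 EGF; compounds tested in titration series, 5 h at 37 °C. CCF4 substrate added 2.5 h at room temperature; 460/530 nm emission ratio gave %activity and AC50.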

[2] = NFAT Signaling Pathway (AID 444; active = well fitted curve in either direction with a large enough effect, not every such curve was filed as active;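 also: carbachol stimulus at about its EC50 of 1 µM final; % is scaled to controls: 0 for no effect and ±100 for the full control effect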); details: Jurkat NFAT-bla M1, carbachol, beta-lactamase ratio, 5 h; at 17.2 µM (top of the series) unless noted
Procedure, shortened: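 Jurkat cells carrying an NFAT-driven β-lactamase reporter and co-transfected muscarinic M1 receptor were treated with compound plus carbachol (1 uM final, an EC50 level) for 5 h at 37 °C. CCF4 loading followed for 1 h at RT; 460/530 nm ratio gave %activity.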

[3] = Stat Signaling Pathway (AID 446; active = well fitted curve in either direction with a large enough effect, not every such curve was filed as active;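 also: ME-180 cervical cancer cells given 40 pM IL-6 alongside compound; SIE-controlled beta-lactamase reporter measured as 460/530 nm FRET emission ratio; % is scaled to controls: 0 for no effect and ±100 for the full control effect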)
Procedure, shortened: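 Screening format detects activators and inhibitors alike: ME-180 SIE-bla cells stimulated at 40 pM IL-6 for 5 hrs with compound, then dual-emission beta-lactamase read at 405 nm excitation.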

[4] = target: Glucocorticoid receptor (Homo sapiens) (UniProt P04150); assay: GR-GFP Redistribution (AID 450;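 active = compounds whose dose series gives a full or clear partial fitted curve of increased nuclear translocation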; also: potency is read from the fitted curve at half-maximal effect); details: U2OS GR-GFP nuclear translocation, laser cytometry, 2 h
Glucocorticoid receptor (Homo sapiens), sequence (P04150 whole entry, looked up, the tested form may be a part): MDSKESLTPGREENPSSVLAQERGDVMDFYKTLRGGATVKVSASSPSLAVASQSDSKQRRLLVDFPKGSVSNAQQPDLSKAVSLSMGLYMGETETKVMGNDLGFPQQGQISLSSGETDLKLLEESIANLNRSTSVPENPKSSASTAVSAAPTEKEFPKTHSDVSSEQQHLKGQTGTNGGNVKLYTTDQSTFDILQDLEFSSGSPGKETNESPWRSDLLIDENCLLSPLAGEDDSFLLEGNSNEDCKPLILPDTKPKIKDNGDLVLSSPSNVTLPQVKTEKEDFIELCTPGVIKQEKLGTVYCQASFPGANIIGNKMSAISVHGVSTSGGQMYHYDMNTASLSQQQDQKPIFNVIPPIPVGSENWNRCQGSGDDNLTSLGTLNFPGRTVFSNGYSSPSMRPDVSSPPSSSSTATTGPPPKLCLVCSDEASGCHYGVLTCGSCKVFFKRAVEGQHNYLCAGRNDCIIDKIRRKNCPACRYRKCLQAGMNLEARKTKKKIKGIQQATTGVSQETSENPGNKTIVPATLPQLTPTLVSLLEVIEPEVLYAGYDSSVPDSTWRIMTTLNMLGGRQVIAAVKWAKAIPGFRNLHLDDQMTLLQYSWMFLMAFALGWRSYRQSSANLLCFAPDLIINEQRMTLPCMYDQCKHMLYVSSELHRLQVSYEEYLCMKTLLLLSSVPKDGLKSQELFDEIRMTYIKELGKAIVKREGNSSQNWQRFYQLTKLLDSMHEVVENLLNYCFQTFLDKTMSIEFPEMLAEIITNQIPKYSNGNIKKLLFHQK

[5] = target: Glucocorticoid receptor (Homo sapiens) (UniProt P04150); assay: GR-EFC Redistribution (AID 451; calls by dose curve; also: potency is read from the fitted curve at half-maximal effect); details: CHO-K1 GR-EFC translocation, beta-gal luminescence, 2 h
Procedure, shortened: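 CHO-K1 cells stably expressing nuclear-localized β-gal enzyme acceptor and GR fused C-terminally to the enzyme donor fragment; ligand-driven nuclear translocation restores β-gal by complementation. Compounds titrated up to 46 uM final, 2 h at 37 °C; luminescence read.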

[6] = target: Mitogen-activated protein kinase 10 (Mus musculus) (UniProt Q61831); assay: JNK3 AlphaScreen Assay (AID 530; active = well fitted curve in either direction with a large enough effect, not every such curve was filed as active;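 also: kinase came from lysate of stimulated human HepG2 cells; signal reports phosphorylation of biotinylated GST-cJun 1-79 at Ser73 with 10 µM ATP; % is scaled to controls: 0 for no effect and ±100 for the full control effect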)
Procedure, shortened: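 JNK3 came from HepG2 lysates pre-activated with IL-1beta and TNF-alpha and phosphorylated biotinylated GST-cJun (1-79) at 10 uM ATP, pH 7.6, room temperature. Compounds were titrated. AlphaScreen signal used anti-phospho-cJun (Ser73) antibody.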

[7] = target: 3',5'-cyclic-AMP phosphodiesterase 4B (Homo sapiens) (UniProt Q07343); assay: qHTS Assay for Inhibitors of PDE-IV (AID 607; active = well fitted activation curve with a large enough effect in the main read-out, with a control signal flat, not every such curve was filed as active; also: % of control where 0% means no effect)
3',5'-cyclic-AMP phosphodiesterase 4B (Homo sapiens), sequence (Q07343 whole entry, looked up): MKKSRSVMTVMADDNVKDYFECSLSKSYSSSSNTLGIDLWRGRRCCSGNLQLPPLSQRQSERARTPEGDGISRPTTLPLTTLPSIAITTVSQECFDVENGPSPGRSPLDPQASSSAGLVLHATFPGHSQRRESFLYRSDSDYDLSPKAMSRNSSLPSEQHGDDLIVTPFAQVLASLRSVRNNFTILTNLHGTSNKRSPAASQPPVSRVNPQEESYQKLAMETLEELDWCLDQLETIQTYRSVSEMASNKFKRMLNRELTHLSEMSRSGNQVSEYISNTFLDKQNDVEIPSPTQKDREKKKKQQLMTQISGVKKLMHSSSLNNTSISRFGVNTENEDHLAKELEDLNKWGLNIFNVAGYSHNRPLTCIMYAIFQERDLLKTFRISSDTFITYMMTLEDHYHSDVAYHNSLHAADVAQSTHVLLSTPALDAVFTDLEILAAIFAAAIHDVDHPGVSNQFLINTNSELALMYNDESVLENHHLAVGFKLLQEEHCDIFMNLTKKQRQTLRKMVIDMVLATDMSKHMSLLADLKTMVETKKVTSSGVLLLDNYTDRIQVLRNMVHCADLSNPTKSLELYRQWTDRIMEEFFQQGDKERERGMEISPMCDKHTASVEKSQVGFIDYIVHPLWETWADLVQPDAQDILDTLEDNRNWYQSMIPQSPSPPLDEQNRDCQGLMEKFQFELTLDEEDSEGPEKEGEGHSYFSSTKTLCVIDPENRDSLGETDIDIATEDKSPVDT
Procedure, shortened: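 The readout is membrane depolarisation from a cAMP-sensing CNG channel, detected with a potential dye at ex 535/em 590. Cells were HEK293-derived (endogenous PDE-IV) at 1000 cells/well, titrated up to 22.9 uM final.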

[8] = target: Cytochrome P450 3A4 (Homo sapiens) (UniProt P08684); assay: qHTS Assay for Activators of Cytochrome P450 3A4 (AID 885); also: nearly all actives have a fitted effect of over 65% in size
Cytochrome P450 3A4 (Homo sapiens), sequence (P08684 whole entry, looked up): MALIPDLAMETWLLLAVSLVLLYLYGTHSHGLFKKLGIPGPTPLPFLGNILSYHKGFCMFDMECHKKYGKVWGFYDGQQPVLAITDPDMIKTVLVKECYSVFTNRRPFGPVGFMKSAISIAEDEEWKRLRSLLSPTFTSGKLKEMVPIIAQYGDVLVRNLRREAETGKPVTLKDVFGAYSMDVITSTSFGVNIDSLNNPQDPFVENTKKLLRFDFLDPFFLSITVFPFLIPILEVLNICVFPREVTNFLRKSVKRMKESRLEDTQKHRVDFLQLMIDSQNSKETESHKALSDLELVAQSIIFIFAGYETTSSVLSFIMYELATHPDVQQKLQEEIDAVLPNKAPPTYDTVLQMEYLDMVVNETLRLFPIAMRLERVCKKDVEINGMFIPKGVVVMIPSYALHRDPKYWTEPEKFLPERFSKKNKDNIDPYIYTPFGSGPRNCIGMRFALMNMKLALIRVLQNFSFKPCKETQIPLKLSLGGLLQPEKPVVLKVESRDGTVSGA
Procedure, shortened: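 Steps: enzyme/substrate mix dispensed; compound added, 10 min RT; NADPH regeneration solution added, 60 min RT; luciferin detection buffer stops reaction; 20 min later luminescence measured.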

[9] = target: ATP-dependent 6-phosphofructokinase (Trypanosoma brucei brucei) (UniProt O15648); assay: qHTS Assay to Find Inhibitors of T. brucei phosphofructokinase: hit validation (AID 492961)
ATP-dependent 6-phosphofructokinase (Trypanosoma brucei brucei), sequence (O15648 whole entry, looked up): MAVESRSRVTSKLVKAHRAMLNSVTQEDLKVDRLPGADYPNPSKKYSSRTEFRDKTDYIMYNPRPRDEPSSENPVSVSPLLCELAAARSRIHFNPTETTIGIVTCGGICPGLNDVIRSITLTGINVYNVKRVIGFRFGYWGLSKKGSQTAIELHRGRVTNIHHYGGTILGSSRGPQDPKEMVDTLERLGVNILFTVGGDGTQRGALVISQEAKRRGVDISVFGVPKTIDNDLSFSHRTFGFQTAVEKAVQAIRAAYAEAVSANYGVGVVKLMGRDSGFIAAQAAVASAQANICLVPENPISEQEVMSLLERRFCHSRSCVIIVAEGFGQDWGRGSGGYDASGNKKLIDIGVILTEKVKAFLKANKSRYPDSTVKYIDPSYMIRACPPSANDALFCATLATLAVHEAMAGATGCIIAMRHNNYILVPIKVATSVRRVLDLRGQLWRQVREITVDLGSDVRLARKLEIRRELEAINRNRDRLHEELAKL
Procedure, shortened: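 Percent activity derived from corrected luminescence, normalized between 0x and 1x enzyme controls, then fitted to concentration-response curves. Conditions: 1.25 nM PFK, 0.1 mM ATP, 0.5 mM F6P, 45 min RT.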

[10] = target: Ubiquitin carboxyl-terminal hydrolase 1 (Homo sapiens) (UniProt O94782); assay: Inhibitors of USP1/UAF1: Pilot qHTS (AID 504865);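 also: rhodamine fluorescence freed from ubiquitin-rhodamine substrate followed over time; top concentration of the series differs between compounds; % is scaled to controls: 0 for no effect and ±100 for the full control effect; nearly all actives have a fitted effect of over 35% in size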
Ubiquitin carboxyl-terminal hydrolase 1 (Homo sapiens), sequence (O94782 whole entry, looked up): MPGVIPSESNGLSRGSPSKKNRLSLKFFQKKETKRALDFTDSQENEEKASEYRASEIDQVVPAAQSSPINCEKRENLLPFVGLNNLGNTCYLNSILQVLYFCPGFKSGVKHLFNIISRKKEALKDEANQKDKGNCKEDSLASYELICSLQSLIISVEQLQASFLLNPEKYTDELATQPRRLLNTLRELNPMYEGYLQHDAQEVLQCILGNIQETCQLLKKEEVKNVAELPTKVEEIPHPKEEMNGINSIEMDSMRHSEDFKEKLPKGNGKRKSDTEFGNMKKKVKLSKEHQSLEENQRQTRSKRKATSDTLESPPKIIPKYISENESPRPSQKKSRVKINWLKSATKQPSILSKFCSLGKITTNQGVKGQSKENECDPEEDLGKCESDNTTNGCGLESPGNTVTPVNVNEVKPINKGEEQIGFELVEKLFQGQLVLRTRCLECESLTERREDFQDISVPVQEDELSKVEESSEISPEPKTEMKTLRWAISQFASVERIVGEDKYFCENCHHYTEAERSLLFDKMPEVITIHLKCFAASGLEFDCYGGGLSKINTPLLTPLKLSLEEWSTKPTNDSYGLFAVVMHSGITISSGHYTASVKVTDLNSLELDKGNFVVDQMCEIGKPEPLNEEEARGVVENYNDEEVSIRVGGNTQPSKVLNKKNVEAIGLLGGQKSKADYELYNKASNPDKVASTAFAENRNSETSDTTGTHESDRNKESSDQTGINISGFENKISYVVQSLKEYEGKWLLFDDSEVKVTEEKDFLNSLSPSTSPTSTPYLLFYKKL
Procedure, shortened: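 Enzyme-free wells gave the negative control, while test wells held 1nM USP1/UAF1 preincubated with compound for 15 min at room temperature. Ub-Rho at 150nM final started the reaction, and fluorescence at 480/540 nm was recorded kinetically.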

[11] = target: Luciferin 4-monooxygenase (Photinus pyralis) (UniProt P08659); assay: Biochemical firefly luciferase enzyme assay for NPC (AID 624030);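 also: purified P. pyralis luciferase at 10 nM with luciferin and ATP substrate; 0% = DMSO and -100% = full luciferase inhibition by PTC124 control; nearly all actives have a fitted effect of over 70% in size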
Luciferin 4-monooxygenase (Photinus pyralis), sequence (P08659 whole entry, looked up): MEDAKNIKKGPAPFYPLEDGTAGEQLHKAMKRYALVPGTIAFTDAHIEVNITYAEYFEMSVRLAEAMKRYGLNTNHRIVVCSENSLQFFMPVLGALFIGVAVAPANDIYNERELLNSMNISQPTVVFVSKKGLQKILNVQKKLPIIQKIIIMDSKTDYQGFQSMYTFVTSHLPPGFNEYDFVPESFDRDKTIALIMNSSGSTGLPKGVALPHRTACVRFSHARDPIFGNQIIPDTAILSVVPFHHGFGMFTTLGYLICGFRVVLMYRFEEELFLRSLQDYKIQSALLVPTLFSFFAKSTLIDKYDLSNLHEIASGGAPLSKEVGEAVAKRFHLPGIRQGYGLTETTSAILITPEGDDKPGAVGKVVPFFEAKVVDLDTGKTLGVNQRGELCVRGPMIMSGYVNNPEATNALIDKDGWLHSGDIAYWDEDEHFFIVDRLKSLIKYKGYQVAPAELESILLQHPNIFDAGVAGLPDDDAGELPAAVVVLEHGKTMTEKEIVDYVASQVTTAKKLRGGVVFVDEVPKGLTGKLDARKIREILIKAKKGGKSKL
Procedure, shortened: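 Counter-screen for direct inhibition of the luciferase enzyme by approved-drug library compounds, run at 10 nM enzyme in 50 mM Tris acetate (final). Luminescence was read within 5 min of enzyme-buffer addition and normalized to PTC124 versus DMSO (0%).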

[12] = S16 Schwann cell viability assay (CellTiter-Glo assay) (AID 624031);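 also: cellular ATP luminescence as a viability measure; plate controls were DMSO-treated cells for no effect and cell-free wells for full effect; nearly all actives have a fitted effect of over 70% in size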
Procedure, shortened: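 Native S16 rat Schwann cells in DMEM/10% FBS without phenol red were incubated overnight, then exposed to compounds for 24 h at 37 °C/5% CO2. Viability was read as ATP luminescence (CellTiter-Glo), normalized to no-cell wells and DMSO (0%).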

[13] = S16 Schwann cell PMP22 intronic element firefly luciferase assay (AID 624032);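 also: plate controls were DMSO for no effect and PTC124 positive control mean for full effect; nearly all actives have a fitted effect of over 30% in size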
Procedure, shortened: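 Rat S16 Schwann cells stably carrying a PMP22 intronic element-driven Fluc reporter were seeded overnight, then exposed to compounds for 24 h at 37 °C. Luminescence was normalized to PTC124 (positive control) and DMSO (0% activity).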

[14] = S16 Schwann cell PMP22 intronic element beta-lactamase assay (AID 624044; calls by dose curve;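 also: 0% = DMSO and -100% = potassium clavulanate positive control; nearly all actives have a fitted effect of over 15% in size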); details: S16 rat Schwann cells, PMP22 element beta-lactamase FRET, 24 h; ratio activity, negative = inhibition: at 38.3 µM (top of the series)
Procedure, shortened: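 Rat S16 Schwann cells with beta-Lac driven by a PMP22 intronic element, compound-treated 24 h at 37 °C. LiveBLAzer FRET B/G read: 460 nm normalized to potassium clavulanate vs DMSO; 535 nm FRET as viability; concentration-effect curves classified.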

[15] = qHTS profiling for inhibitors of Plasmodium falciparum proliferation (AID 504749);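 also: 0% = DMSO vehicle and full inhibition = artemisinin control; nearly all actives have a fitted effect of over 60% in size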; details: P. falciparum in erythrocytes, SYBR Green DNA, 72 h, at 12.8 µM (top of the series)
Procedure, shortened: (§1)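 P. falciparum-infected erythrocytes (0.3% parasitemia, 2.5% hematocrit final) were exposed to compounds for 72 h at 37 C in 5% CO2, then lysed with SYBR Green buffer overnight at room temperature; parasite DNA fluorescence was normalized to artemisinin and DMSO controls.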

[16] = system: 3D7; assay: as above; details: P. falciparum in erythrocytes, SYBR Green DNA, 72 h; series mostly up to 28.7 µM
Procedure, shortened: as §1

[17] = system: AA1029; assay: as above; details: P. falciparum in erythrocytes, SYBR Green DNA, 72 h; series mostly up to 28.7 µM
Procedure, shortened: as §1

[18] = system: AS120; assay: as above; details: P. falciparum in erythrocytes, SYBR Green DNA, 72 h; series mostly up to 28.7 µM
Procedure, shortened: as §1

[19] = system: ATS189; assay: as above; details: P. falciparum in erythrocytes, SYBR Green DNA, 72 h; series mostly up to 28.7 µM
Procedure, shortened: as §1

[20] = system: ATS95; assay: as above; details: P. falciparum in erythrocytes, SYBR Green DNA, 72 h; series mostly up to 28.7 µM
Procedure, shortened: as §1

[21] = system: C2A; assay: as above; details: P. falciparum in erythrocytes, SYBR Green DNA, 72 h; series mostly up to 28.7 µM
Procedure, shortened: as §1

[22] = system: CP185; assay: as above; details: P. falciparum in erythrocytes, SYBR Green DNA, 72 h; series mostly up to 28.7 µM
Procedure, shortened: as §1

[23] = system: CP191; assay: as above; details: P. falciparum in erythrocytes, SYBR Green DNA, 72 h; series mostly up to 28.7 µM
Procedure, shortened: as §1

[24] = system: CP192; assay: as above; details: P. falciparum in erythrocytes, SYBR Green DNA, 72 h; series mostly up to 28.7 µM
Procedure, shortened: as §1

[25] = system: CP194; assay: as above; details: P. falciparum in erythrocytes, SYBR Green DNA, 72 h; series mostly up to 28.7 µM
Procedure, shortened: as §1

[26] = system: CP201; assay: as above; details: P. falciparum in erythrocytes, SYBR Green DNA, 72 h; series mostly up to 28.7 µM
Procedure, shortened: as §1

[27] = system: CP203; assay: as above; details: P. falciparum in erythrocytes, SYBR Green DNA, 72 h; series mostly up to 28.7 µM
Procedure, shortened: as §1

[28] = system: CP211; assay: as above; details: P. falciparum in erythrocytes, SYBR Green DNA, 72 h; series mostly up to 28.7 µM
Procedure, shortened: as §1

[29] = system: CP215; assay: as above; details: P. falciparum in erythrocytes, SYBR Green DNA, 72 h; series mostly up to 28.7 µM
Procedure, shortened: as §1

[30] = system: CP217; assay: as above; details: P. falciparum in erythrocytes, SYBR Green DNA, 72 h; series mostly up to 28.7 µM
Procedure, shortened: as §1

[31] = system: CP237; assay: as above; details: P. falciparum in erythrocytes, SYBR Green DNA, 72 h; series mostly up to 28.7 µM
Procedure, shortened: as §1

[32] = system: CP238; assay: as above; details: P. falciparum in erythrocytes, SYBR Green DNA, 72 h; series mostly up to 28.7 µM
Procedure, shortened: as §1

[33] = system: CP247; assay: as above; details: P. falciparum in erythrocytes, SYBR Green DNA, 72 h; series mostly up to 28.7 µM
Procedure, shortened: as §1

[34] = system: CP250; assay: as above; details: P. falciparum in erythrocytes, SYBR Green DNA, 72 h; series mostly up to 28.7 µM
Procedure, shortened: as §1

[35] = system: CP252; assay: as above; details: P. falciparum in erythrocytes, SYBR Green DNA, 72 h; series mostly up to 28.7 µM
Procedure, shortened: as §1

CCOC(=O)c1cncn1[C@@H](C)c1ccccc1
inactive: activity change, negative = inhibition [1] 9.06% | activity change, negative = inhibition [2] -21.8% | outcome [3] | Potency [4] > 20.6 µM | Potency [5] > 20.6 µM | outcome [6] | outcome [7] | Potency [8] | outcome [9] | Potency [10] | Potency [11] | Potency [12] | Potency [13] | Potency [14] | activity, negative = inhibition ([15]; parasite line A) -15.7% | activity, negative = inhibition ([15]; parasite line B) -15.4% | Potency [16] | Potency [17] | Potency [18] | Potency [19] | Potency [20] | Potency [21] | Potency [22] | Potency [23] | Potency [24] | Potency [25] | Potency [26] | Potency [27] | Potency [28] | Potency [29] | Potency [30] | Potency [31] | Potency [32] | Potency [33] | Potency [34] | Potency [35]
